Results: ChEMBL document CHEMBL3988442, “University of Dundee, Small-Polar-MMV Screening Library” (2021)
About 13,000 (27%) of roughly 48,000 compounds showed an effect of 50% or more. The list shows a part of the results.

Tested on: Wolbachia pipientis
Experiment: Anti-Wolbachia Cell-Based Screen
Type: functional
Set-up: scale not given: in the data most compounds retested in dose-response had high values
Conditions: 5 µM

Compound	Percent Effect
CCn1c(=O)c2sccc2n(CC(=O)Nc2cccc(Cl)c2)c1=O	148.7%
O=C(NC1CCc2[nH]c(=O)ccc2C1)C1CCOCC1 (centres undefined)	-2.009%
CC(C)Cc1cc(C(=O)NCC2CCN(c3ccccc3F)C2)on1 (centres undefined)	-10.11%
O=C(NCc1ccco1)c1cc(N2CC[C@@H](O)C2)ccn1	15.64%
NC(=O)C(NCCc1ccc(Cl)s1)c1ccccc1 (centres undefined)	0.1259%
CCc1cc(CNC(=O)C2CCCN(C(=O)NCC(C)C)C2)[nH]n1 (centres undefined)	152.4%
CCC(C)C(=O)NCc1ccn(-c2ccc(F)cc2)n1 (centres undefined)	-3.834%
Cn1nnc2c1CCN(Cc1ccco1)C2COCc1ccccc1.O=C(O)C(F)(F)F (centres undefined)	30.71%
CC(C)c1nn(C)c(N(C)C)c1CNCc1ccnn1C	10.31%
Cc1nc(N(C)C)nc(N(C)Cc2cnccn2)c1C	49.18%
Cc1cc(C)n(-c2cncc(NCCNC(=O)CC3CCCC3)n2)n1	5.332%
Cn1cc(S(=O)(=O)NCC2CCN(C(=O)c3ccoc3)CC2)cn1	-16.26%
Cl.O=C(Nc1cc(C(F)(F)F)c[nH]c1=O)C1CCCCN1 (centres undefined)	99.37%
CCC1CN(C(=O)COc2ccc(C(=O)NC3CC3)cc2)CCO1 (centres undefined)	-23.61%
CCn1cc(S(=O)(=O)N2CCCCCC2c2cc(C)on2)cn1 (centres undefined)	92.08%
CCNc1ncc(CN2C[C@@H](CN3CCC(CO)CC3)[C@@H](CO)C2)cn1	12.05%
Cn1cnc2c1CCN(Cc1noc(-c3ccccc3)n1)C2	2.267%
CC(=O)N1CCCN(C(=O)c2oc(Br)cc2C)CC1	-21.77%
CC(C)Nc1ncc(-c2ccncc2)c([C@@H]2CCCO2)n1	174%
Cc1cnc(C)c(N2CCCC(C/C=C/c3ccccc3)(C(=O)O)C2)n1 (centres undefined)	-10.18%
Cc1noc(C)c1CN1CCN(Cc2nccn2C)C(C)C1 (centres undefined)	-9.694%
CC(C)(C)c1ncc(C(=O)NC(C(N)=O)c2ccccc2)s1 (centres undefined)	80.78%
CNS(=O)(=O)c1cccc(C(C)NCc2ccccc2)c1 (centres undefined)	-4.826%
Cn1nnnc1SCCNC(=O)C1CCN(C(=O)C2CCCC2)CC1	4.852%
CCCOc1ccc(C(=O)N[C@@H]2CCNC[C@H]2O)cc1Cl	4.821%
CN1CCCN(C(=O)c2cnsn2)c2cc(F)ccc21	119.4%
Cc1nn(C)c(Cl)c1C1CCCN1C(=O)c1cnn(C)c1C1CC1 (centres undefined)	93.32%
CC(C)S(=O)(=O)N1CCCC(c2cccc(C(=O)O)c2)C1 (centres undefined)	13.9%
CCn1cc(CNc2ccc(F)c(N3CCCS3(=O)=O)c2)cn1	-13%
